Bioassay records (PubChem)
Hits are enriched below; roughly 2% of the tested compounds scored in any of these assays.
Mot1-301 SUMO: inhibitors of SUMOylation pathway: yeast Mot1-301 growth rescue | S. cerevisiae Mot1-301 growth rescue, ATP luminescence, 38.5C; percent above DMSO median, 100 means doubled | growth rescue, % at 18.8 µM | 320,000 tested, 1% active;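 active = every valid replicate shows activation above 250% relative to neutral control wells; inactive = the rest, any valid replicate at or below 250%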
MsrA inhibitor: inhibitors of bovine MsrA. purified bovine MsrA, absorbance read-out. inhibition, % at 15.5 µM. 360,000 tested, 0.75% active. AID 651718
MsrA act: activators of bovine methionine sulfoxide reductase A. purified bovine MsrA, absorbance read-out. activation, % at 10.6 µM. 360,000 tested, 0.3% active. AID 602163; in the data active = activation above about 7.5%
PKA-R1A activ: activates the PKA-R1A holoenzyme complex; P00514+P68181; PKA-R1A dissociation, Cy5-IP20 fluorescence polarization; scaled: DMSO 0%, 113 µM cGMP 100%; activation, % at 11.4 µM; 340,000 tested, 0.083% active; AID 504707;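 active = percent activation above the mean of all tested compounds plus 3 SD, cut at about 19% in these data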;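 also: higher means more PKAc released from R1A so a rise in polarization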
PKA-R2B act: activates the human PKA-R2B holoenzyme complex. PKA-R2B holoenzyme dissociation, Cy5-IP20 fluorescence polarization; R2B truncated from residue 108, S112A mutant; 0% DMSO only, 100% 113 µM cGMP. P22694+P31323. activation, % at 11.4 µM. 340,000 tested, 0.079% active. AID 504700;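 active = activation above a cutoff set at the mean over all compounds plus 3 SD, cut at about 18% in these data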;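 also: higher means more holoenzyme dissociation and a rise in polarization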
Target sequence (P31323 whole entry, looked up, other chains not shown, the tested form may be a part): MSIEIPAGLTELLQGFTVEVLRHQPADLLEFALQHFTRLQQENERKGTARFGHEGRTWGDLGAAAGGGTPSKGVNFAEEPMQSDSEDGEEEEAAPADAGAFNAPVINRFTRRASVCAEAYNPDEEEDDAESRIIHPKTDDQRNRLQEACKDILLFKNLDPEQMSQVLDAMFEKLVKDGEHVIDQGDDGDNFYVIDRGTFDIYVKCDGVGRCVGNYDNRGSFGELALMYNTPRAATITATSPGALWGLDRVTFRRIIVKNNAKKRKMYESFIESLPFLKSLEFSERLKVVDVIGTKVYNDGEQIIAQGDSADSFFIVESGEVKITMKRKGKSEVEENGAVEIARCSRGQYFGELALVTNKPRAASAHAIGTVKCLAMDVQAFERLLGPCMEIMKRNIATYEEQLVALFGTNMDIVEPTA
MsrA inh confirm: bovine MsrA inhibition, confirmed | shares compounds with MsrA inhibitor | purified bovine MsrA, absorbance read-out | inhibition, % at 15.5 µM | 2,300 tested, 41% active | AID 651822;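 also: coupled to thioredoxin reductase with NADPH and selenocystamine and DMSO as substrate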
Each line names hits and unclear results; the compound was inactive in the other large screens (follow-up assays come after a bar, where shown). Rule as the data show it, unless noted: active = inhibition above about 4.5%; inactive = the rest.

Cc1cc(N2CCNC[C@H]2C)ccc1N1CCS(=O)(=O)CC1	none (no result: Mot1-301 SUMO, MsrA act, PKA-R1A activ, PKA-R2B act)
CSc1nc2sc3c(c2c(=O)n1C)CCCC3	none
COc1cccc(/C=C2/SC(=O)N(CC(=O)N3CCc4ccccc4C3)C2=O)c1OCC(=O)O	MsrA inhibitor 4.8 | MsrA inh confirm inactive
O=C(C(=O)N1CCN(S(=O)(=O)c2ccc(C(F)(F)F)cc2)CC1)c1cccc(C(F)(F)F)c1	none (no result: Mot1-301 SUMO, MsrA act, PKA-R1A activ, PKA-R2B act)
COc1ccccc1C(=O)N1CCC2CCNC2C1 (stereo not given)	none (no result: Mot1-301 SUMO, MsrA act, PKA-R1A activ, PKA-R2B act)
CSc1nc2sc3c(c2c2nnnn12)CCCC3	MsrA inhibitor 12 | MsrA inh confirm 17
COC(=O)C1=C(C)N(Cc2ccc(Br)cc2)C(=S)NC1c1ccc(OC)cc1 (stereo not given)	none (no result: Mot1-301 SUMO, MsrA act, PKA-R1A activ, PKA-R2B act)
CN(C)c1ccc(/C=N/NC(=O)c2ccc3c(c2)OCCO3)cc1	MsrA inhibitor 5.0 | MsrA inh confirm 5.5
Cc1ccc(-c2csc3nc(C)n(-n4c(C)ccc4C)c(=O)c23)o1	MsrA inhibitor 15 | MsrA inh confirm 12
Cc1ccc(CNC(=O)c2ccc3c(c2)NC(=O)CS3)cc1	none
COC(=O)N/N=C/c1ccc(-c2ccccc2Cl)o1	none
c1ccc(CSc2nnc3ccc(-c4ccncc4)nn23)cc1	none
CC(C)CCCN1C(N(C)C)=NC[C@@H]1C	none
COc1cc(O)oc1C=Nc1ccc(Cl)cc1	none
O=C1c2cccc3c([N+](=O)[O-])ccc(c23)C(=O)N1c1ccccn1	MsrA inhibitor 9.2 | MsrA inh confirm 6.0
O=S(=O)(c1cccc(S(=O)(=O)N2CCCC2)c1)N1CCCCC1	none
O=C(O)c1cccn2c(=O)c3ccccc3nc12	MsrA inhibitor 4.7 | MsrA inh confirm inactive
CCCCn1cnc2c(Sc3c([N+](=O)[O-])ncn3C)nc(N)nc21	MsrA inhibitor 5.2 (no result: Mot1-301 SUMO) | MsrA inh confirm inactive
CCOC(=O)c1cccc(-n2cccc2/C=C2\NC(=O)N(CC(=O)O)C2=O)c1	MsrA inhibitor 5.0 | MsrA inh confirm inactive
O=S1(=O)CCSC[C@@H](CN2CCCC2)N1	none (no result: Mot1-301 SUMO, MsrA act, PKA-R1A activ, PKA-R2B act)
COc1ccc(-c2cccc3c2C2CC3CCN2C(=O)OCc2ccccc2)cc1 (stereo not given)	MsrA inhibitor 6.4 (no result: Mot1-301 SUMO) | MsrA inh confirm inactive
CCCCn1nnnc1C(c1ccc(OC)cc1)N1CCN(C/C=C/c2ccccc2)CC1 (stereo not given)	none (no result: Mot1-301 SUMO, PKA-R1A activ, PKA-R2B act)
CCOC(=O)COc1ccc2c(C#N)c3ccccn3c2c1	none (no result: Mot1-301 SUMO)
Cc1ccc(S(=O)(=O)N2[C@H](CC(=O)c3ccc(Cl)c(Cl)c3)OC[C@@H]2C(C)C)cc1	none (no result: Mot1-301 SUMO, MsrA act, PKA-R1A activ, PKA-R2B act)
C[C@@H]1C=CCCO[C@]12C(=O)N(Cc1ccc(F)cc1)c1cccc(Br)c12	none (no result: Mot1-301 SUMO, MsrA act, PKA-R1A activ, PKA-R2B act)
COCC(=O)N(Cc1nc2sc(C)c(C)c2c(=O)[nH]1)C1CCCCC1	none
COc1ccc(S(=O)(=O)N2CCN(Cc3ccc4c(c3)OCO4)CC2)cc1F	none
CCOC(=O)N[C@@H](Cc1cccnc1)C(=O)N1CCC[C@H]1C(=O)NC1CCCC1	none (no result: Mot1-301 SUMO, MsrA act, PKA-R1A activ, PKA-R2B act)
O=C1OC(c2ccccc2)=N/C1=C\N1CCCCC1	MsrA inhibitor 5.7 | MsrA inh confirm 6.9
NC(=O)c1c(N)[nH]c(C(=O)c2ccccc2)c1-c1ccc(Br)cc1	none (no result: Mot1-301 SUMO, MsrA act, PKA-R1A activ, PKA-R2B act)
O=C(CSc1ccccn1)N/N=C/C=C/c1ccccc1	MsrA inhibitor 4.9 | MsrA inh confirm inactive
CN(C)/C(Cn1cncn1)=C1/N=C(c2ccccc2)OC1=O	none
Nc1ccn([C@@H]2O[C@H](C(=O)N[C@H](Cc3ccccc3)C(=O)N3CCC(F)(F)CC3)[C@@H](O)[C@H]2O)c(=O)n1	none (no result: Mot1-301 SUMO, MsrA act, PKA-R1A activ, PKA-R2B act)
COC(=O)c1cc2c(c3c4cc(OC)ccc4n(S(=O)(=O)c4ccc(OC)cc4)c13)C(=O)N(Cc1ccccc1)C2	none (no result: Mot1-301 SUMO, MsrA act, PKA-R1A activ, PKA-R2B act)
O=C(N/N=C/c1ccc([N+](=O)[O-])cc1)c1cccs1	MsrA inhibitor 5.4 (no result: PKA-R1A activ, PKA-R2B act) | MsrA inh confirm 5.0
COc1cc(/C=N/NC(=O)c2ccc3c(c2)OCO3)ccc1O	MsrA inhibitor 6.3 | MsrA inh confirm inactive
CCCC(=O)N1CCC1(C)C(=O)Nc1ccc(C)c(C)c1 (stereo not given)	none (no result: Mot1-301 SUMO, PKA-R1A activ, PKA-R2B act)
O=C(NN=C1CCC(c2ccccc2)CC1)c1cc2c(s1)CCCC2 (stereo not given)	none
Oc1ccc(/C=N/NC(=S)Nc2cccnc2)cc1	MsrA inhibitor 7.9 | MsrA inh confirm 6.2
COc1ccc(NC(=O)COC(=O)C2CCCCC2)c([N+](=O)[O-])c1	MsrA inhibitor 12 | MsrA inh confirm 8.1
CC1(C)CC(=O)C(C=Nc2ccc3[nH]ncc3c2)=C(O)C1	MsrA inhibitor 5.6 | MsrA inh confirm 4.8
CCC(C)Cn1cnc2c(Sc3c([N+](=O)[O-])ncn3C)nc(N)nc21 (stereo not given)	MsrA inhibitor 4.9 (no result: Mot1-301 SUMO) | MsrA inh confirm 4.9
COc1ccc(C2CC(=O)C(c3cccc(C)c3)=CN2Cc2ccccc2)cc1 (stereo not given)	none (no result: Mot1-301 SUMO, MsrA act, PKA-R1A activ, PKA-R2B act)
COc1ccc(CCN2C(=O)C(O)=C(C(=O)c3ccco3)C2c2cccs2)cc1OC (stereo not given)	MsrA inhibitor 4.7 | MsrA inh confirm inactive
Oc1ccc(C(=Nc2ccccc2)c2ccccc2)c(O)c1	MsrA inhibitor 5.3 (no result: Mot1-301 SUMO) | MsrA inh confirm inactive
Cc1ccc(CNC(=O)[C@@H](Cc2ccccc2)NC(=O)[C@H]2O[C@@H](n3ccc(N)nc3=O)[C@H](O)[C@@H]2O)o1	none (no result: Mot1-301 SUMO, MsrA act, PKA-R1A activ, PKA-R2B act)
O=C(N/N=C/c1ccc2c(c1)OCO2)c1cccs1	MsrA inhibitor 6.1 | MsrA inh confirm inactive
Cc1ccc(C2=N/C(=C\N(C)C)C(=O)O2)cc1	MsrA inhibitor 5.2 | MsrA inh confirm 5.5
COc1cc(C)c(/C=C/C(C)=C/C=C/C(C)=C/C(=O)O)c(C)c1C	MsrA inhibitor 4.7 | MsrA inh confirm inactive
CC(C)(C)S(=O)(=O)N1Cc2cc(CO)ccc2[C@H]1CCO	none (no result: Mot1-301 SUMO, MsrA act, PKA-R1A activ, PKA-R2B act)
Oc1[nH]c2ccccc2c1C1=NCCCC1	MsrA inhibitor 4.9 | MsrA inh confirm inactive
Cn1c(/C(C#N)=C/Nc2ccccn2)nc2ccccc21	MsrA inhibitor 6.8 | MsrA inh confirm inactive
Cc1cc[n+](-c2[nH]c(=O)sc2/C=N/N=C(\[O-])c2ccccc2)cc1C	MsrA inhibitor 4.7 (no result: Mot1-301 SUMO) | MsrA inh confirm inactive
CN(C)/C=C1/N=C(c2ccccc2)OC1=O	MsrA inhibitor 7.3 | MsrA inh confirm 6.9
O=C1CCCCC1CCS(=O)(=O)NCc1ccccc1 (stereo not given)	none (no result: Mot1-301 SUMO, MsrA act, PKA-R1A activ, PKA-R2B act)
Cc1cc(N2CCN(CC(C)(C)O)C[C@@H]2C)ccc1N1CCN(Cc2ccccc2)[C@@H](C)C1	none (no result: Mot1-301 SUMO, MsrA act, PKA-R1A activ, PKA-R2B act)
COc1cc(/C=N/NC(=O)/C(=C\c2ccc3c(c2)OCO3)NC(=O)c2ccccc2)ccc1O	MsrA inhibitor 8.7 | MsrA inh confirm 4.9
